Source: PubChem BioAssay AID1159580 (chemical genetic matrix, 2015)
“And” between values parts separate entries of the source, which are not always exact repeats. Equal entries are not always repeated. The campaign covered roughly 5,500 compounds. About 2,000 (36%) were called active. About 18% were inconclusive and are not listed. No stated cut-off is given here; in the data, active means normalized growth mostly below about 0.91 (no sharp cut-off); inconclusive means no clear call, values can overlap the other calls; inactive means mostly above about 0.92. Some of the results follow.

Test: chemical genetic growth profiling, strain panel (AID 1159580);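 further: tested at 20 µM; growth read once vehicle control cultures reached saturation at 30 °C; 1 = growth at the plate median or of vehicle wells; lower values mean less growth of the strain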
Settings: S. cerevisiae deletion strains, growth OD

Measured: normalized growth

CCCc1cc(=O)[nH]c(=S)[nH]1
inactive: locus YAL013W, strain DEP1, active compounds read low 1.02 | locus YAL021C, strain ccr4, active compounds read low 1.02 | locus YAL026C, strain drs2, active compounds read low 1.03 | locus YAL030W, strain snc1, active compounds read low 1.02 | locus YBL061C, strain skt5, active compounds read low 1.03 | locus YBR009C, strain hhf1, active compounds read low 1.02 | locus YBR021W, strain FUR4, active compounds read low 0.987 | locus YBR023C, strain chs3, active compounds read low 1.02 | locus YBR171W, strain sec66, active compounds read low 1.04 | locus YBR229C, strain ROT2, active compounds read low 1 | locus YBR231C, strain swc5, active compounds read low 1 | locus YBR279W, strain paf1, active compounds read low 0.988 | locus YCL011C, strain gbp2, active compounds read low 1.01 | locus YCL016C, strain dcc1, active compounds read low 1.01 | locus YCL029C, strain bik1, active compounds read low 0.994 | locus YCL069W, strain vba3, active compounds read low 1.02 | locus YCR088W, strain abp1, active compounds read low 1.01 | locus YDL005C, strain med2, active compounds read low 1.03 | locus YDL035C, strain GPR1, active compounds read low 1.01 | locus YDL040C, strain nat1, active compounds read low 1.01 | locus YDL074C, strain BRE1, active compounds read low 1.03 | locus YDL101C, strain DUN1, active compounds read low 1.01 | locus YDL134C, strain PPH21, active compounds read low 1.01 | locus YDL185W, strain tfp1, active compounds read low 1.02 | locus YDL192W, strain arf1, active compounds read low 1 | locus YDR001C, strain nth1, active compounds read low 1.01 | locus YDR069C, strain doa4, active compounds read low 1.01 | locus YDR101C, strain arx1, active compounds read low 0.985 | locus YDR137W, strain rgp1, active compounds read low 1.02 | locus YDR150W, strain NUM1, active compounds read low 1.01 | locus YDR159W, strain sac3, active compounds read low 0.995 | locus YDR162C, strain NBP2, active compounds read low 1.02 | locus YDR195W, strain ref2 0.999 | locus YDR297W, strain sur2, active compounds read low 1.01 | locus YDR318W, strain mcm21, active compounds read low 0.985 | locus YDR334W, strain swr1, active compounds read low 1.03 | locus YDR335W, strain msn5, active compounds read low 1.01 | locus YDR388W, active compounds read low 0.989 | locus YDR392W, strain spt3, active compounds read low 0.997 | locus YDR502C, strain sam2, active compounds read low 0.989 | locus YEL003W, strain gim4, active compounds read low 1.01 | locus YEL037C, strain rad23, active compounds read low 1.03 | locus YEL061C, strain CIN8 (second series), active compounds read low 1.03 | locus YEL061C, strain CIN8, active compounds read low 1.01 | locus YER015W, strain faa2, active compounds read low 1.01 | locus YER016W, strain bim1, active compounds read low 1 | locus YER110C, active compounds read low 0.991 | locus YER111C, strain swi4, active compounds read low 1 | locus YER155C, strain BEM2 (second series), active compounds read low 1.04 | locus YER155C, strain BEM2, active compounds read low 1.01 | locus YER167W, strain BCK2, active compounds read low 1.01 | locus YFR010W, strain ubp6, active compounds read low 1.02 | locus YGL078C, strain dbp3, active compounds read low 0.996 | locus YGL086W, strain mad1, active compounds read low 0.987 | locus YGL167C, strain pmr1, active compounds read low 1.02 | locus YGL173C, strain kem1, active compounds read low 1.04 | locus YGL227W, strain vid30, active compounds read low 1.03 | locus YGL240W, strain doc1, active compounds read low 1 | locus YGL248W, strain PDE1, active compounds read low 1.01 | locus YGL253W, strain hxk2, active compounds read low 0.995 | locus YGR078C, strain PAC10, active compounds read low 1 | locus YGR135W, strain pre9, active compounds read low 0.994 | locus YGR229C, strain SMI1, active compounds read low 1.02 | locus YGR252W, strain gcn5, active compounds read low 0.901 | locus YHR013C, strain ard1, active compounds read low 1.09 | locus YHR027C, strain rpn1, active compounds read low 1.01 | locus YHR030C, strain SLT2, active compounds read low 1.02 | locus YHR079C, strain IRE1 (second series), active compounds read low 0.983 | locus YHR079C, strain IRE1, active compounds read low 1.03 | locus YHR094C, strain hxt1, active compounds read low 0.993 | locus YHR129C, strain ARP1, active compounds read low 1.02 | locus YHR142W, strain chs7, active compounds read low 1.05 | locus YHR200W, strain rpn10, active compounds read low 1.01 | locus YIL066C, strain RNR3, active compounds read low 1 | locus YIL073C, strain SPO22, active compounds read low 0.955 | locus YIL125W, strain kgd1, active compounds read low 1 | locus YIR030C, strain dcg1, active compounds read low 0.998 | locus YJL092W, strain hpr5, active compounds read low 1.02 | locus YJL095W, strain BCK1 (second series), active compounds read low 1.02 | locus YJL095W, strain BCK1, active compounds read low 1.01 and 0.999 | locus YJL115W, strain asf1, active compounds read low 1.02 | locus YJL129C, strain trk1, active compounds read low 1.01 | locus YJL134W, strain LCB3, active compounds read low 1.01 | locus YJL154C, strain vps35, active compounds read low 1 | locus YJL164C, strain tpk1, active compounds read low 1.02 | locus YJL166W, strain qcr8, active compounds read low 1.04 | locus YJL168C, strain set2, active compounds read low 0.989 | locus YJL187C, strain SWE1 (second series), active compounds read low 1.01 | locus YJR043C, strain POL32, active compounds read low 1 | locus YJR066W, strain TOR1, active compounds read low 0.971
